Data from the emibetuzumab library of Makowski et al. (2022).
The other results are listed elsewhere or left out. No count for the full screen is at hand.

B1: VH:VL chains; a variant is named by its letters at X, in order (parent)
chain 1: QVQLVQSGAEVKKPGASVKVSCKASGYTFTDYXMHWVRQAPGQGLEWMGXVNPNXXXTTYNQKFEGRVTMTTDTSTSTAYMELRSLRSDDTAVYYCARXNXLDXWGQGTTVTVSS
chain 2: DIQMTQSPSSLSASVGDRVTITCSVSSSVSSIYLHWYQQKPGKAPKLLIYSTSNLASGVPSRFSGSGSGTDFTLTISSLQPEDFATYYCQVYSGYPLTFGGGTKVEIK

Variants of: B1
Test: yeast display scFab, FACS + sequencing
Details: with MET
How it was run: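 Heavy-chain CDR mutant scFab yeast surface library, enriched by two magnetic rounds on HGFR-Fc-coated Protein A beads and then by FACS. Cells were labelled with 1 nM HGFR-Fc in PBSB with 1% milk and anti-Myc for 3 h at room temperature, and the top 50% antigen-positive cells were gated. Round-3 sorted and input populations were deep sequenced in two replicates. Antigen binding call: positive if a sequence occurred in both antigen-positive samples, negative if it occurred only in input.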

Row | Variant | antigen binding call
1 | YRGKGAWS | binds
2 | YRGKGSWS | binds
3 | DEEASSWA | no binding
4 | DTGTGDVA | no binding
5 | VRARGVVA | no binding
6 | VEAGDAVA | no binding
7 | VTAGDDVA | no binding
8 | VRAGDAGA | binds
9 | VRRGDFWA | no binding
10 | VKRGDDVA | no binding
11 | VRATGSVY | no binding
12 | VRAGGSVA | binds
13 | VEAGDDGA | no binding
14 | VRAGDSVA | binds
15 | VRRGDSVA | binds
16 | VRAGDDGA | no binding
17 | VGGRADGF | no binding
18 | SKTKSDGA | no binding
19 | DAGGAAGD | no binding
20 | ATTKSAVA | no binding
21 | VRAEGSVA | binds
22 | VRRASSVA | binds
23 | FRAEGSVA | binds
24 | VKAGDDVA | no binding

Row | Variant | antigen binding call
25 | YKAGDSVA | binds
26 | VTRGADAV | no binding
27 | SGAGDYSD | no binding
28 | VEAGDSSA | no binding
29 | VRAGGFGA | binds
30 | VAEKGFGA | no binding
31 | VTGGDSSA | no binding
32 | VRAGDSSA | binds
33 | VRGTGFGA | no binding
34 | VKTGGDVF | no binding
35 | YRGASAAA | binds
36 | VAGAGAGA | no binding
37 | YRGAGAAA | binds
38 | YRGAGYAA | no binding
39 | YRGAGAGA | binds
40 | AGGGNDVV | no binding
41 | FKRRSSGD | binds
42 | FKRRSFGS | no binding
43 | FKRGSSLD | binds
44 | FKKGSSGV | binds
45 | FKARDSGD | no binding
46 | FKEGNSLD | no binding
47 | FKKGSSLD | binds
48 | FEERNSLD | no binding

Row | Variant | antigen binding call
49 | SEGADAGD | no binding
50 | SEGGDAWV | no binding
51 | FKKGSVGD | no binding
52 | FKKEGYGD | no binding
53 | FKKGSSWD | binds
54 | FKKGSSGD | binds
55 | VGGGNDLA chain 1 R87K | no binding
56 | FRAGSAWS | binds
57 | FRAGGAWS | binds
58 | DAAKNDAV | no binding
59 | DGGKNDGV | no binding
60 | VEGGADVF | no binding
61 | DTGGGDLA | no binding
62 | YRRGSSVS | binds
63 | YKRGSSVS | binds
64 | YRRGGSVS | binds
65 | YARAGSVS | no binding
66 | VEEEGSVS | no binding
67 | VRRGSSVS | binds
68 | DTGTGDGV | no binding
69 | YRRGGAVS | binds
70 | DTKAAAVV | no binding
71 | FRAGDYLV | binds
72 | SRAGDYLV | no binding

Row | Variant | antigen binding call
73 | DRAGDYLV | binds
74 | VRAGDYLV | no binding
75 | DRAGDDWV | no binding
76 | DRAGDSLV | binds
77 | DRAGDYLY | no binding
78 | DRRGDSLV | no binding
79 | ARAGDYLV | no binding
80 | SAREGDWV | no binding
81 | SAARDAVA | no binding
82 | FAGGGDVY | no binding
83 | VRTEDDVF | no binding
84 | FRGRGSSD | binds
85 | FRGRGAWD | binds
86 | FRGGASSD | binds
87 | FRGRGFSV | no binding
88 | FKGTDSSD | no binding
89 | FRGRGASV | binds
90 | FKGKSSSD | no binding
91 | DAKEGDVV | no binding
92 | VEGGGAGV | no binding
93 | DAGGADGV | no binding
94 | FRKGDASD | no binding
95 | FAGRGYSD | no binding
96 | FRGRGASD | binds

Row | Variant | antigen binding call
97 | DGGKNAVA | no binding
98 | VAGTGASD | no binding
99 | FRTRSSLA | binds
100 | FRGRSSLA | binds
101 | VEGEDAGA | no binding
102 | YRRGGSGA | binds
103 | YTRGGSGA | no binding
104 | FRRGSSGA | binds
105 | YRRGSSGA | binds
106 | DAKEGSSA | no binding
107 | DGGKNDVV | no binding
108 | VEGTSAGD | no binding
109 | FRTRDAAA | binds
110 | FRTRGVGA | no binding
111 | FTTRGAVA | no binding
112 | VRTRGDGA | no binding
113 | YRTRSAAA | binds
114 | YRTRGAGA | binds
115 | FRGRDYAA | no binding
116 | FRTRGAAA | binds
117 | YTTRGAGA | no binding
118 | SEARSDAS | no binding
119 | DKEGGDVD | no binding
120 | DATGGDGS | no binding

Row | Variant | antigen binding call
121 | SKGRSDAV | no binding
122 | SETGNVWF | no binding
123 | YATRGAAA | no binding
124 | YRTRGAWA | binds
125 | VRTRGYLA | no binding
126 | YRTRGALA | binds
127 | YRTRGAAA | binds
128 | VTGTGAVY | no binding
129 | VGRGNSGD | no binding
130 | YGRGNSGD | binds
131 | YKRGSSGD | binds
132 | YEGTGSGD | no binding
133 | YKRGGSGD | binds
134 | DGRGNSGD | no binding
135 | YKRRNSGD | no binding
136 | STGGGDGV | no binding
137 | STAGSASD | no binding
138 | YEGTGSLS | no binding
139 | YRRGSALS | binds
140 | YRRGSSLS | binds
141 | DARGGSLS | no binding
142 | YRRGGSLS | binds
143 | VKGASDGA | no binding
144 | VTRGDSGA | no binding

Row | Variant | antigen binding call
145 | YKRGSFGA | no binding
146 | VKRGSSGA | binds
147 | YKRGSDGA | binds
148 | YKEKGDGA | no binding
149 | VTRGASGA | no binding
150 | YKRGSSGA | binds
151 | DAGGGSSD | no binding
152 | SETTDAGV | no binding
153 | STKRSFWA | no binding
154 | YRGESAVD | binds
155 | VTGTGSVD | no binding
156 | DTGTGSVD | no binding
157 | YRGEASVD | binds
158 | YRGKDSVD | binds
159 | YRGTGSVD | binds
160 | YKGKDSVD | no binding
161 | DAEKDSGA | no binding
162 | VTKESAAV | no binding
163 | YGGKNSVD | no binding
164 | YRGGTSVD | binds
165 | YRTKAAVD | binds
166 | YRGKASVD | binds
167 | YRGKSSVD | binds
168 | DEGGTSVD | no binding

Row | Variant | antigen binding call
169 | VTGTSDVA | no binding
170 | VTGGDDWF | no binding
171 | DREGDYLY | no binding
172 | YTGGDSVD | binds
173 | YTGGDSVA | no binding
174 | VTGGDSVD | no binding
175 | YAGAAAVD | no binding
176 | YRGKAAVD | binds
177 | DAGTDAGD | no binding
178 | YRAGDSSA | binds
179 | YRTGDSSA | binds
180 | DRAGDSSA | no binding
181 | DRAGDDLA | no binding
182 | YRTGDSAA | binds
183 | SAAGGAAD chain 1 L45S | no binding
184 | DTREGDVY | no binding
185 | VKERGDGV | no binding
186 | FARENFLA chain 1 V51A | no binding
187 | VAKADDWF | no binding
188 | YRTRSAGD | binds
189 | YAGRAAWD | no binding
190 | YGTRSAAD | no binding
191 | YRTRSAWD | binds
192 | YRTRAAWD | binds

Row | Variant | antigen binding call
193 | YRGRSAWD | binds
194 | SEEEGDWV | no binding
195 | AKEADDVA | no binding
196 | YTGTSDLV | no binding
197 | VTTKSDSV | no binding
198 | VTTRADVA | no binding
199 | VEEEGAGD | no binding
200 | VEKEGAGD | no binding
201 | VRRRGAGD | binds
202 | VRRRGSGD | binds
203 | FRRRGSGD | binds
204 | VGGGGDGS | no binding
205 | DTTGGDGV | no binding
206 | SEKKSAGA | no binding
207 | YEGGGDWF | no binding
208 | YRGKGAAF | binds
209 | VKGKGAAF | no binding
210 | YRAGGAAF | binds
211 | YRGGDAAF | binds
212 | YGARGAAF | no binding
213 | YRGGGAAF | binds
